# Where a name gives a salt, the structure may show the parent alone. ± gives the standard deviation of the averaged measurements.
# Tested on: E. coli TESEC Mtb Alr
# Assay: growth (OD600 after 10 h); higher = more growth (less inhibition)
# Conditions: arabinose 100 nM; compound 0.1 mM; raw OD600 reference: median of DMSO wells 0.413, cell-free background 0.052
# Procedure: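 TESEC Mtb Alr E. coli (ΔaraC ΔtolC ΔentC Δalr ΔdadX, arabinose-inducible Mtb Alr) or the Alr+ wild-type control strain, grown in defined M9-fructose medium without D-alanine in 96-well plates with Prestwick library compounds at 0.1 mM and 1% DMSO. Low Alr induction is 0.1 µM arabinose and high induction is 10 mM arabinose.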
row,SMILES,growth
1,CC(C)N1CCN(c2ccc(OCC3COC(Cn4cncn4)(c4ccc(Cl)cc4Cl)O3)cc2)CC1 (stereo not drawn) [Terconazole],0.412 ± 0.014
2,Cc1cc(C(C)(C)C)c(O)c(C)c1CC1=NCCN1 [Oxymetazoline hydrochloride],0.414 ± 0.013
3,Cc1ccc(O)c([C@H](CCN(C(C)C)C(C)C)c2ccccc2)c1 [Tolterodine tartrate],0.417 ± 0.0075
4,CN1CCCN(C(c2ccccc2)c2ccc(Cl)cc2)CC1 (stereo not drawn) [Homochlorcyclizine dihydrochloride],0.413 ± 0.0053
5,NC[C@H]1CC[C@H](C(=O)O)CC1 [Tranexamic acid],0.411 ± 0.0076
6,Cc1cc(-c2ccccc2)nnc1NCCN1CCOCC1 [Minaprine dihydrochloride],0.409 ± 0.0057
7,COc1ccc(C[C@@H]2c3cc(OC)c(OC)cc3CC[N@+]2(C)CCC(=O)OCCCCCOC(=O)CC[N@@+]2(C)CCc3cc(OC)c(OC)cc3[C@H]2Cc2ccc(OC)c(OC)c2)cc1OC [Cisatracurium besylate],0.411 ± 0.0072
8,N#Cc1cc(NC(=O)C(=O)O)c(Cl)c(NC(=O)C(=O)O)c1 [Lodoxamide],0.404 ± 0.014

# Same assay, conditions: arabinose 10000000 nM; compound 0.1 mM; raw OD600 reference: median of DMSO wells […], cell-free background 0.052
row,SMILES,growth
1,"CN1CCc2c(c3ccccc3n2Cc2ccccc2)C1 [Mebhydroline 1,5-naphtalenedisulfonate]",0.261 ± 0.034
2,C[C@@H](O[C@H]1OCCN(Cc2n[nH]c(=O)[nH]2)[C@H]1c1ccc(F)cc1)c1cc(C(F)(F)F)cc(C(F)(F)F)c1 [Aprepitant],0.0589 ± 0.0033
3,COc1cccc(N(C)C(=S)Oc2ccc3c(c2)CCCC3)n1 [Liranaftate],0.127 ± 0.0031
4,Oc1c(Cl)cc(Cl)c(Cl)c1Cc1c(O)c(Cl)cc(Cl)c1Cl [Hexachlorophene],0.0602 ± 0.0016
5,CC1(C)S[C@@H]2[C@H](NC(=O)[C@H](N)c3ccccc3)C(=O)N2[C@H]1C(=O)O [Ampicillin trihydrate],0.338 ± 0.0045
6,CCC(=O)O[C@]1(C(=O)SCF)[C@H](C)C[C@H]2[C@@H]3C[C@H](F)C4=CC(=O)C=C[C@]4(C)[C@@]3(F)[C@@H](O)C[C@@]21C [Fluticasone propionate],0.381 ± 0.034
7,CCCC(=O)Nc1ccc(OCC(O)CNC(C)C)c(C(C)=O)c1 (stereo not drawn) [Acebutolol hydrochloride],0.354 ± 0.01
8,CC(C)(C)NC[C@H](O)COc1cccc2c1CCCC2=O [(-) -Levobunolol hydrochloride],0.334 ± 0.0023
9,COC(=O)CCc1ccc(OCC(O)CNC(C)C)cc1 (stereo not drawn) [Esmolol hydrochloride],0.388 ± 0.021
10,O=c1[nH]cnc2c1ncn2[C@H]1CC[C@@H](CO)O1 [Didanosine],0.225 ± 0.019
11,C[C@@H]1CCC[C@H](C)N1NC(=O)c1ccc(Cl)c(S(N)(=O)=O)c1 [Clopamide],0.345 ± 0.015
12,CCCc1nn(C)c2c(=O)[nH]c(-c3cc(S(=O)(=O)N4CCN(C)CC4)ccc3OCC)nc12 [Sildenafil],0.2931 ± 0.0018
13,O=C1[C@H]2CCCC[C@H]2C(=O)N1CCCCN1CCN(c2nsc3ccccc23)CC1 [Perospirone],0.29 ± 0.027
14,CN1CCCC(CC2c3ccccc3Sc3ccccc32)C1 (stereo not drawn) [Metixene hydrochloride],0.055 ± 0.0024
15,C[C@H]1O[C@H](O[C@H]2[C@H](O)[C@@H](O)[C@@H](O[C@@H]([C@H](O)[C@@H](O)C=O)[C@H](O)CO)O[C@@H]2CO)[C@H](O)[C@@H](O)[C@@H]1N[C@H]1C=C(CO)[C@@H](O)[C@H](O)[C@H]1O [Acarbose],0.3792 ± 0.0032
16,O=C(Oc1cccc2cccnc12)c1ccccc1 [Benzoxiquine],0.281 ± 0.01
17,O=P(O)(O)C(O)(Cn1ccnc1)P(=O)(O)O [Zoledronic acid hydrate],0.294 ± 0.021
18,Clc1ccc(COC(Cn2ccnc2)c2ccc(Cl)cc2Cl)c(Cl)c1 (stereo not drawn) [Miconazole],0.083 ± 0.0044
19,CC[N+](CC)(CC)CCC(O)(c1ccccc1)C1CCCCC1 (stereo not drawn) [Tridihexethyl chloride],0.335 ± 0.018
20,COc1ccc(-c2ccc3cc(C(=O)O)ccc3c2)cc1C12CC3CC(CC(C3)C1)C2 [Adapalene],0.402 ± 0.085

row,SMILES,growth
1,CC1=Nc2ccc(Cl)cc2S(=O)(=O)N1 [Diazoxide],0.365 ± 0.034
2,COCCCOc1ccnc(C[S+]([O-])c2nc3ccccc3[nH]2)c1C (stereo not drawn) [Rabeprazole Sodium salt],0.152 ± 0.035
3,O=C(O)c1cc(/N=N/c2ccc(S(=O)(=O)Nc3ccccn3)cc2)ccc1O [Sulfasalazine],0.349 ± 0.017
4,"Cc1c(O)c(=O)n(-c2ccccc2)n1C [Antipyrine, 4-hydroxy]",0.37 ± 0.033
5,C[C@]12C[C@H](O)[C@H]3[C@@H](CCC4=CC(=O)CC[C@@]43C)[C@@H]1CC[C@@H]2C(=O)CO [Corticosterone],0.246 ± 0.0064
6,CC(CN(C)C)CN1c2ccccc2Sc2ccccc21 (stereo not drawn) [Trimeprazine tartrate],0.298 ± 0.018
7,C[C@@H]1C[C@H]2[C@@H]3C[C@H](F)C4=CC(=O)C=C[C@]4(C)[C@@]3(F)[C@@H](O)C[C@]2(C)[C@@]1(O)C(=O)COC(=O)C(C)(C)C [Flumethasone pivalate],0.373 ± 0.025
8,COc1cc(C)c(/C=C/C(C)=C/C=C/C(C)=C/C(=O)O)c(C)c1C [Acitretin],0.199 ± 0.02
9,CC(=O)OCC1=C(C(=O)O)N2C(=O)[C@@H](NC(=O)Cc3cccs3)[C@H]2SC1 [Cephalothin sodium salt],0.35 ± 0.015
10,"CC(C)NCC(O)c1ccc(O)c(O)c1 (single isomer, unassigned; (+)) [(+)-Isoproterenol (+)-bitartrate salt]",0.326 ± 0.021
11,CCC1(c2ccccc2)C(=O)NCNC1=O [Primidone],0.333 ± 0.0042
12,CC(C)(C)C(=O)OCOC(=O)[C@@H]1N2C(=O)[C@@H](/N=C/N3CCCCCC3)[C@H]2SC1(C)C [Pivmecillinam hydrochloride],0.344 ± 0.012
13,CC(C)N1CCN(c2ccc(OCC3COC(Cn4cncn4)(c4ccc(Cl)cc4Cl)O3)cc2)CC1 (stereo not drawn) [Terconazole],0.315 ± 0.019
14,Cc1cc(C(C)(C)C)c(O)c(C)c1CC1=NCCN1 [Oxymetazoline hydrochloride],0.328 ± 0.011
15,Cc1ccc(O)c([C@H](CCN(C(C)C)C(C)C)c2ccccc2)c1 [Tolterodine tartrate],0.3 ± 0.013
16,CN1CCCN(C(c2ccccc2)c2ccc(Cl)cc2)CC1 (stereo not drawn) [Homochlorcyclizine dihydrochloride],0.118 ± 0.018
17,NC[C@H]1CC[C@H](C(=O)O)CC1 [Tranexamic acid],0.349 ± 0.0049
18,Cc1cc(-c2ccccc2)nnc1NCCN1CCOCC1 [Minaprine dihydrochloride],0.318 ± 0.029
19,COc1ccc(C[C@@H]2c3cc(OC)c(OC)cc3CC[N@+]2(C)CCC(=O)OCCCCCOC(=O)CC[N@@+]2(C)CCc3cc(OC)c(OC)cc3[C@H]2Cc2ccc(OC)c(OC)c2)cc1OC [Cisatracurium besylate],0.304 ± 0.0097
20,N#Cc1cc(NC(=O)C(=O)O)c(Cl)c(NC(=O)C(=O)O)c1 [Lodoxamide],0.348 ± 0.024

# Source: the supplement of paper PMC9262897, “Low-cost anti-mycobacterial drug discovery using engineered E. coli” (Nature Communications, 2022)
